This is a sample that favours compounds with a hit; in the whole collection about 2.6% have one here.
APOBEC3A inh – human APOBEC3A DNA deaminase inhibition; 330,000 tested, 0.41% active; P31941; inhibition, % at 20 µM; recombinant A3A, FAM/TAMRA ssDNA deamination fluorescence;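 active means at least 40% inhibition at 20 µM here, with at most 30% in a related deaminase screen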;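 further: plate controls were A3A with DMSO for no effect and wells lacking A3A enzyme for full effect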
PABP polyA inh – blocks human PABP binding to poly(A) RNA | fluorescence polarization | calls only at 35 µM | 290,000 tested, 1% active;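 further: calls also rest on retests at 20 µM and on dose response follow-up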
eIF4H FP inh – inhibitors of RNA binding by human eIF4H | 290,000 tested, 0.94% active | eIF4H fluorescence polarization binding assay | inhibition, % at 35 µM | Q15056;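 further: calls also rest on retests at 20 µM and on dose response follow-up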
PHOSPHO1 inh – PHOSPHO1 (human) inhibition; inhibition, % at 13.3 µM; AID 1565; recombinant PHOSPHO1, absorbance phosphatase assay; Q8TCT1; 290,000 tested, 1.1% active; in the data active means inhibition above about 60%
A3G deaminase – blocks human APOBEC3G single-stranded DNA deamination; Q9HC16; recombinant A3G, ssDNA deamination FAM/TAMRA fluorescence; inhibition, % at 20 µM; 330,000 tested, 0.28% active; AID 493012;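 active means inhibition of at least 40% at 20 µM, with no more than 30% in the related APOBEC3A deaminase screen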;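 further: plate controls were DMSO wells with A3G for no effect and wells lacking A3G enzyme for full effect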
Target sequence (Q9HC16 whole entry, looked up): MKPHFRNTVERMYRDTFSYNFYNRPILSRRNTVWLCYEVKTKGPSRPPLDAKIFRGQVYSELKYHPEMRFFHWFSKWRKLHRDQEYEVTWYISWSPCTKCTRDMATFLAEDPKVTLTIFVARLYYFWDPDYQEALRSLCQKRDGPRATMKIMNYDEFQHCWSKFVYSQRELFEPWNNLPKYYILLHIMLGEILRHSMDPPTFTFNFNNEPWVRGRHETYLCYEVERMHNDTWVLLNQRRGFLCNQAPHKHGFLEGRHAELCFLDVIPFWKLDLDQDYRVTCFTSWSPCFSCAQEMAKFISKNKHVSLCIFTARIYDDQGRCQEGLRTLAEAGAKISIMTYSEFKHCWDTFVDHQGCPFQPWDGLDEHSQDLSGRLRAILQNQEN
PABP1 MLLE inh – blocks PAM2 peptide binding to the PABP1 MLLE domain. GST-MLLE / FITC-PAM2 fluorescence polarization. inhibition, % at 20 µM. P11940. 360,000 tested, 0.36% active; in the data active means inhibition above about 35%, passing the limit was not always enough;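 further: plate controls were DMSO wells with GST-MLLE for no effect and wells lacking GST-MLLE protein for full effect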
Numbers without * were called inactive; i = inactive; ? = inconclusive; . = no result shown; + = active, no number; ! = repeats disagree. Unless noted, how the calls were made is not given here.

SMILES | APOBEC3A inh | PABP polyA inh | eIF4H FP inh | PHOSPHO1 inh | A3G deaminase | PABP1 MLLE inh
O=C(O)CCCN1C(=O)/C(=C/c2cn(-c3ccccc3)nc2-c2cccs2)SC1=S | . | i | 56.9 | 72.1* | . | -11.6
O=C(Nc1ncccn1)c1ccc(Cl)c([N+](=O)[O-])c1 | -1.7 | i | 7.8 | 8.5 | -1.9 | -2.3
CN(Cc1ccccc1)C(=O)c1[nH]cnc1C(=O)N[C@@H](CCCCNC(=O)OC(C)(C)C)C(=O)OC(C)(C)C | -2.6 | + | 84.5* | 13.5 | -10.2 | 3.5
CC1CN(C(=O)CCNS(=O)(=O)c2ccc(Br)cc2)CC(C)O1 (stereo unspecified) | -3.9 | . | . | . | -11.3 | 3.0
N#C/C(=C(/O)CSc1ncn[nH]1)c1nc2ccccc2[nH]1 | -0.3 | + | 63.6 | 30.5 | -4.6 | -13.6
N#CC1=C(N)OC2=C(CN(Cc3ccccc3)C/C2=C\c2cccnc2)C1c1cccnc1 (stereo unspecified) | -3.7 | i | 52.7 | -7.7 | -3.7 | 5.8
COC(=O)c1ccc(NC(=O)c2snnc2-c2ccccc2)cc1 | -2.3 | i | -6.2 | 61.0* | -5.4 | -6.2
CCCOc1ccc(/C=C2/C(=O)ON=C2C)cc1OCC | -3.3 | i | -8.8 | 42.2 | -5.6 | 20.9
CCCOc1ccc(Cc2nn3c(=O)/c(=C/c4ccco4)sc3nc2=O)cc1 | 28.4 | + | 84.5* | -68.6 | 2.8 | 2.0
COc1cc(NC(=O)c2ccc3c(c2)OCCO3)ccc1NC(=O)c1ccccc1Cl | -1.0 | i | -10.5 | 9.6 | -3.5 | -7.5
O=C(O)C1Nc2c(O)cc(Cl)c([N+](=O)[O-])c2C2C=CCC12 (stereo unspecified) | 100.3 | + | ? | -45.0 | 93.7 | 18.6
O=C(O)c1oc2ccc(Br)cc2c1-n1cccc1 | 0.1 | + | 81.1* | 2.9 | -6.3 | 3.5
CSc1nc(N)c(NC(=O)c2ccc(Br)o2)c(=O)[nH]1 | -0.7 | i | -2.7 | 66.3* | 4.3 | 13.4
O=Cc1coc2ccc3ccccc3c2c1=O | 3.1 | i | -4.9 | 8.3 | 15.9 | 40.2*
CC(C)(Oc1ccc(Cl)cc1)C(=O)NCC(c1ccco1)N1CCCCC1 (stereo unspecified) | -1.6 | . | . | . | -7.2 | -8.7
Cc1ccc(S(=O)(=O)N2CCOCC2)cc1NS(=O)(=O)c1ccc(F)c(F)c1 | -3.0 | . | . | . | -7.7 | -11.2
CCc1ccc2[nH]c(=O)c(C(c3nnnn3CCOC)N3CCN(c4ccccc4)CC3)cc2c1 (stereo unspecified) | -5.5 | i | 3.6 | 85.6* | -9.4 | 2.4
Cc1ccc([N+](=O)[O-])cc1N=Nc1c(-c2ccc([N+](=O)[O-])cc2)[nH]n(C(N)=S)c1=O | . | i | 63.8 | 16.1 | . | 31.5
FC(F)(F)c1ccc(/C=N/n2c(COc3ccccc3)n[nH]c2=S)cc1 | -2.3 | i | -13.4 | -31.2 | 35.5 | -85.7
Cc1cc(C)n(Cc2n[nH]c(=S)n2Cc2ccccc2)n1 | -2.5 | i | -22.5 | 89.9* | 21.8 | -26.9
Cc1cccc(NC(=S)NC(=O)Cc2ccccc2)c1C | -4.9 | i | 3.1 | . | -5.8 | 20.9
CC(C)(C)c1nnc2sc(SC/C(O)=C(\C#N)c3nc4ccccc4[nH]3)nn2c1=O | 1.9 | i | 7.1 | 71.3* | -0.8 | -47.3
COc1cc(/C=C2\SC(=O)N(c3ccc(Cl)cc3)C2=O)cc([N+](=O)[O-])c1O | . | i | 95.5* | 23.6 | . | -4.2
Cc1ccc(NC(=S)NNC(=O)c2nn(C)c(C)c2Cl)cc1 | 0.4 | i | 0.8 | 8.1 | 0.2 | -15.2
Cc1ccc2nc3c(cc(C#N)c(=O)n3CCN3CCOCC3)c(=O)n2c1 | . | i | 27.6 | -2.2 | . | .
SMILES | APOBEC3A inh | PABP polyA inh | eIF4H FP inh | PHOSPHO1 inh | A3G deaminase | PABP1 MLLE inh
CCN(CC(=O)N1CCCC1)S(=O)(=O)c1ccccc1 | -7.0 | + | 71.8* | 18.7 | -2.7 | 2.3
N#C/C(=N\Nc1ccc(S(=O)(=O)N2CCOCC2)cc1)C(N)=S | 5.8 | i | 0.8 | 42.1 | -6.2 | 22.8
Nc1c(C(=O)c2ccccc2)sc2nsc(SCCN3CCCC3)c12 | -7.5 | i | -6.8 | 6.1 | 14.3 | -28.4
O=C(NC(C1CC1)C1CC1)C1CCC(=O)N(CCCN2CCCC2=O)C1 (stereo unspecified) | 2.5 | i | -8.8 | 23.5 | -0.3 | 7.8
Nc1nnc(CSCc2ccccc2Cl)s1 | -2.8 | i | 7.2 | 35.7 | -7.3 | -15.8
O=C(NCCN1CCCC(O)C1)c1cc(COc2cccc(C(F)(F)F)c2)on1 (stereo unspecified) | . | . | . | . | . | 8.1
CC(Sc1ccc2c(c1)OCCO2)C(=O)Nc1ncc(Cl)cc1Cl (stereo unspecified) | -4.2 | i | 3.3 | -36.3 | -5.4 | 43.2*
Cn1c(=O)oc2cc(S(=O)(=O)N3CCN(c4cccc(Cl)c4)CC3)ccc21 | -2.2 | + | 103.1* | -16.0 | -6.6 | -6.8
C1COCCNCCOCCOCCOCCN1 | -5.8 | i | 5.1 | -1.0 | -4.0 | -2.6
O=C(Cc1ccc(S(=O)(=O)N2CCCC2)s1)Nc1nc2c(s1)CCCC2 | 8.7 | i | 39.9 | 61.4* | 2.9 | 13.4
CCCn1c(N)c(C(=S)NC(=O)C2CC2)c(=O)n(C)c1=O | . | i | 2.5 | -42.1 | . | 40.9*
C(=C\c1ccco1)/C=N/n1cnnc1 | 0.3 | + | 92.7* | 23.0 | -1.5 | -1.5
COc1cccc(Nc2ncccc2C(=O)NCc2ccccc2)c1 | . | + | 84.8* | 9.7 | . | -2.9
N=C1/C(=C\c2ccc(-c3cccc(C(=O)O)c3)o2)C(=O)N=C2SC=C(c3ccccc3)N12 | 9.4 | + | 57.6* | 80.4* | 0.5 | -79.3
O=C(NC1CCS(=O)(=O)C1)/C(=C/c1ccc(Cl)cc1)NC(=O)c1ccccc1 (stereo unspecified) | -0.2 | i | -4.8 | 180.6* | -3.9 | 2.0
COc1ccccc1NC(=S)NC(=O)/C=C/c1ccco1 | 11.1 | + | 77.3 | -5.7 | 2.4 | -1.0
Clc1ccccc1-c1nnc2sc(-c3ccncc3)nn12 | -2.8 | i | -1.9 | 8.6 | -10.4 | -26.2
O=C(O)c1ccc(-n2cccc2/C=N\NC(=O)c2cc3cc(Br)ccc3o2)cc1 | 93.9 | + | 86.3* | 32.2 | 71.4 | -6.8
CC(C)c1ccc(NC(=O)Nc2nnc([C@@H]3C[C@H](O)[C@@H](CO)O3)s2)cc1 | . | . | . | . | . | 21.2
CCn1nc(NS(=O)(=O)c2ccc(NC(C)=O)cc2)c2cc3ccc(C)cc3nc21 | 1.4 | i | -1.9 | 15.4 | 17.1 | -13.7
CCCNC(=O)C1(C)CCN(C(=O)/C=C/c2ccccc2)C1 (stereo unspecified) | . | . | . | . | . | -0.7
CCc1nnc(NC(=O)CSc2nnc(-c3ccccc3NC(=O)c3ccccc3)o2)s1 | -1.6 | i | 12.5 | 68.0* | -5.7 | -20.6

Compound activity as filed in PubChem BioAssay.
